PubChem BioAssay (Tox21)
Values without a mark were called inactive. Inconclusive results are not listed. Entries that show only a call come without a potency. Active and inactive are the calls of the source. Unless noted, calls follow the shape of the dose curve; as a rule, active = well fitted curve in the direction sought with a large enough effect in the repeat runs; inconclusive = weak or mixed curves; inactive = no such curve, though single readings can be large; an effect the other way counts as inactive or inconclusive.

Assays:
[1] = qHTS assay for small molecules that induce genotoxicity in human embryonic kidney cells expressing luciferase-tagged ATAD5 (AID 651632); also: nearly all actives have a fitted effect of over 15% in size
Method in brief: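 Quantitative HTS in HEK293T expressing luciferase-tagged ATAD5, whose levels rise upon DNA damage. Exposure ran 16 hr at 37C and 5% CO2, with luminescence read 30 min after Amplite addition at room temperature.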

[2] = qHTS assay for small molecule agonists of the p53 signaling pathway - cell viability (AID 651633; calls by dose curve; also: nearly all actives have a fitted effect of over 30% in size; also: potency is read from the fitted curve at half-maximal effect)
Method in brief: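 Viability counter-read: CellTiter-Glo luminescence (30 min, room temperature) in the same p53RE-bla plates. These plates had been exposed to compounds for 16 h at 37 C.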

[3] = qHTS assay for small molecule disruptors of the mitochondrial membrane potential (AID 720635); also: potency is read from the fitted curve at half-maximal effect
Method in brief: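 Mitochondrial membrane potential tracked with Mito-MPS dye, red aggregates (ex 540/em 590 nm) against green monomers (ex 490/em 535 nm). Compound treatment 1 hr at 37C, dye 30 min in HepG2.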

[4] = qHTS assay to test for compound auto fluorescence at 590 nm (red) in HepG2 cells (AID 720674)
Method in brief: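 Red autofluorescence (Ex/Em 540/590 nm, Rose Bengal sodium equivalents) was measured in HepG2 cells, 2,000 per well in MEM plus 10% FBS, plated overnight at 37 C. Readings were taken 1 hr after adding 23 nL compound or DMSO, at 37 C and 5% CO2.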

[5] = qHTS assay to test for compound auto fluorescence at 535 nm (green) in HepG2 cells (AID 720675)
[6] = qHTS assay to test for compound auto fluorescence at 460 nm (blue) in HEK293 cells (AID 720678)
Method in brief: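 Triamterene serves as the blue fluorophore standard. Compound signal at 405/460 nm is read in HEK293 wells (2,000 cells, 10% dialyzed FBS) after overnight treatment at 37C.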

[7] = qHTS assay to test for compound auto fluorescence at 535 nm (green) in HEK293 cells (AID 720680)
[8] = qHTS assay to test for compound auto fluorescence at 460 nm (blue) in HEK293 cell free culture (AID 720681)
Method in brief: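 Blue fluorescence (Ex 405/Em 460 nm, triamterene-equivalent) was read immediately after pin transfer of compound or DMSO into medium (DMEM, 10% FBS) without cells.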

[9] = qHTS assay to test for compound auto fluorescence at 535 nm (green) in HEK293 cell free culture (AID 720682)
Method in brief: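 Intrinsic compound fluorescence is measured in culture medium containing 10% FBS, with excitation at 485 nm and detection at 535 nm, referenced to fluorescein.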

[10] = qHTS assay to test for compound auto fluorescence at 590 nm (red) in HEK293 cell free culture (AID 720683)
Method in brief: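 Red-channel autofluorescence of compounds in culture medium (DMEM, 10% FBS), no cells, measured at 540/590 nm. Rose Bengal sodium is the reference fluorophore for equivalence.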

[11] = qHTS assay to test for compound auto fluorescence at 590 nm (red) in HepG2 cell free culture (AID 720684)
Method in brief: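 Cell-free; medium MEM + 10% FBS; compound or DMSO added by pintool; read Ex 540/Em 590 nm; Rose Bengal sodium as red reference fluorophore.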

[12] = qHTS assay to test for compound auto fluorescence at 460 nm (blue) in HepG2 cell free culture (AID 720685)
Method in brief: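 Cell-free plates of MEM plus 10% FBS received 23 nL compound or DMSO vehicle; blue-channel (405/460 nm) intensity scored against triamterene as reference fluorophore.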

[13] = qHTS assay to test for compound auto fluorescence at 535 nm (green) in HepG2 cell free culture (AID 720686)
[14] = qHTS assay to test for compound auto fluorescence at 460 nm (blue) in HepG2 cells (AID 720687)
Method in brief: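 Blue-channel autofluorescence (Ex/Em 405/460 nm, triamterene-equivalent) was measured after 1 hr compound exposure at 37 C, 5% CO2. Cells were HepG2, plated overnight at 37 C in MEM plus 10% FBS.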

[15] = biological target: Glucocorticoid receptor (Homo sapiens) (UniProt P04150); test: qHTS assay to identify small molecule agonists of the glucocorticoid receptor (GR) signaling pathway (AID 720691; active = well fitted activation curve with a large enough effect in the signal ratio in the repeat runs, not every such curve was filed as active; the % refers to the signal ratio); conditions: GR-bla HeLa, beta-lactamase reporter ratio, 18 h; activation: at 62.4 µM (top of the series)
Method in brief: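 Cells: GR-bla HeLa, endogenous GR with stably integrated GRE-beta-lactamase reporter. Treatment 18 h, 37 C, compounds delivered in DMSO. Detection via LiveBLAzer B/G FRET substrate, 2 h RT, fluorescence intensity.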

[16] = qHTS assay for small molecules that induce genotoxicity in human embryonic kidney cells expressing luciferase-tagged ATAD5 - cell viability (AID 651634; calls by dose curve; also: nearly all actives have a fitted effect of over 25% in size; also: potency is read from the fitted curve at half-maximal effect)
Method in brief: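 After 15.5 hr incubation with compound at 37C, 5% CO2, HEK293T ATAD5-luciferase cells received CellTiter-Fluor reagent; fluorescence intensity was quantified following 30 min at 37C.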

[17] = qHTS assay for small molecule disruptors of the mitochondrial membrane potential - cell viability (AID 720634; calls by dose curve; also: nearly all actives have a fitted effect of over 20% in size; also: potency is read from the fitted curve at half-maximal effect)
Method in brief: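 ATP-based luminescent viability readout (CellTiter-Glo, 30 min, room temperature) in HepG2 cells multiplexed with the m-MPI membrane potential dye; compound exposure lasted 1 hr at 37 C.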

[18] = qHTS assay to test for compound auto fluorescence at 590 nm (red) in HEK293 cells (AID 720679)
Method in brief: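 We plated HEK293 cells in 10% dialyzed FBS medium, let them adhere for 4-5 hr, then added 23 nL compound. Overnight at 37C and 5% CO2 preceded fluorescence measurement at 540/590nm.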

[19] = biological target: Glucocorticoid receptor (Homo sapiens) (UniProt P04150); test: qHTS assay to identify small molecule antagonists of the glucocorticoid receptor (GR) signaling pathway (AID 720692; active = well fitted inhibition curve with a large enough effect in the signal ratio in the repeat runs, not every such curve was filed as active; the % refers to the signal ratio; also: potency is read from the fitted curve at half-maximal effect)
Method in brief: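 Quantitative HTS in antagonist format: HeLa cells expressing endogenous GR and a stably integrated GRE-bla reporter, stimulated with 5 nM dexamethasone (final) alongside test compounds for 18 h.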

Glucocorticoid receptor (Homo sapiens), sequence (P04150 whole entry, looked up): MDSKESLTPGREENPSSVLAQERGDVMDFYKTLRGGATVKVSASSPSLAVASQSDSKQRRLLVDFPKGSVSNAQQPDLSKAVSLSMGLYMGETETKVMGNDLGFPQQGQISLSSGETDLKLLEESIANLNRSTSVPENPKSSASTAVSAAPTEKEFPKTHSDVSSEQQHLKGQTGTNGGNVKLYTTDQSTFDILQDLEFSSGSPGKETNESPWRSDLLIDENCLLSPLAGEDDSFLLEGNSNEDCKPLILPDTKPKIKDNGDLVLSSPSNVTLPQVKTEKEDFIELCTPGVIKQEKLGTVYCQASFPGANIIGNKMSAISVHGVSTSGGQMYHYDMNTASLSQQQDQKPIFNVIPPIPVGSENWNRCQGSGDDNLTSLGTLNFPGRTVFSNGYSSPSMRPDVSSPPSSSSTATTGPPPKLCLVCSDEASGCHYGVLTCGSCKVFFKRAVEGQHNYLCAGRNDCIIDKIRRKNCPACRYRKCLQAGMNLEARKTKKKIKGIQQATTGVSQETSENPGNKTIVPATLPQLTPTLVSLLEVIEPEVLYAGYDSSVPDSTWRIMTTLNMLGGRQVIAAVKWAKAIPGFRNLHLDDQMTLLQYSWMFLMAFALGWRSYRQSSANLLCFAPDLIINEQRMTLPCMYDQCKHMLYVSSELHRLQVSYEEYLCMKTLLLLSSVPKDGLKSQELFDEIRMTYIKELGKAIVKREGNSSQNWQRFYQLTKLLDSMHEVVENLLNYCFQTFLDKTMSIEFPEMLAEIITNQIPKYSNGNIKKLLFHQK

SMILES | Potency [1] | Potency [2] | Potency [3] | outcome [4] | Potency [5] | Potency [6] | outcome [7] | Potency [8] | outcome [9] | outcome [10] | outcome [11] | Potency [12] | Potency [13] | Potency [14] | Potency [15] | Potency [16] | Potency [17] | outcome [18] | Potency [19]
FC(F)C(F)(F)OCC(Cn1cncn1)c1ccc(Cl)cc1Cl (stereo not drawn) | inactive | inactive | 48.3 µM (active) | inactive | inactive | inactive | inactive | inactive | inactive | inactive | inactive | inactive | inactive | inactive | inactive |  |  |  | 
COP(=S)(OC)Oc1nc(Cl)c(Cl)cc1Cl |  | inactive | 48.5 µM (active) | inactive | inactive | inactive | inactive | inactive |  | inactive | inactive | inactive | inactive | inactive | inactive | inactive | inactive | inactive | inactive
CC(C)C(Br)C(=O)NC(N)=O (stereo not drawn) | inactive | inactive |  | inactive | inactive | inactive | inactive | inactive | inactive | inactive | inactive | inactive | inactive | inactive |  |  |  | inactive | 
[F][Sn]([c]1ccccc1)([c]1ccccc1)[c]1ccccc1 |  | 3.06 µM (active) | 0.273 µM (active) |  | inactive | inactive | inactive | inactive | inactive | inactive | inactive | inactive | inactive | inactive |  | 0.486 µM (active) | 19.3 µM (active) | inactive | 
O=S1(=O)OCC2C(CO1)C1(Cl)C(Cl)=C(Cl)C2(Cl)C1(Cl)Cl (stereo not drawn) |  | inactive | 13.7 µM (active) | inactive | inactive | inactive | inactive | inactive | inactive | inactive | inactive | inactive | inactive | inactive | inactive | inactive |  | inactive | 17.4 µM (active)
CCn1cc[n+](C)c1 (tested in a mixture with another compound) |  | inactive | inactive | inactive | inactive | inactive | inactive | inactive |  | inactive | inactive | inactive | inactive | inactive |  | inactive | inactive | inactive | 
ClC1(Cl)C2(Cl)C3(Cl)C4(Cl)C(Cl)(Cl)C5(Cl)C3(Cl)C1(Cl)C5(Cl)C24Cl (stereo not drawn) |  | inactive |  | inactive | inactive |  | inactive | inactive |  | inactive | inactive | inactive | inactive | inactive | inactive | inactive | inactive | inactive | inactive
CCCCC(CC)COC(=O)c1ccccc1C(=O)OCC(CC)CCCC (stereo not drawn) |  | inactive |  | inactive | inactive | inactive | inactive | inactive | inactive | inactive | inactive | inactive | inactive | inactive | inactive | inactive |  |  | 
COP(=S)(OC)Oc1ccc([N+](=O)[O-])c(C)c1 |  | inactive | 68.6 µM (active) | inactive | inactive | inactive | inactive | inactive | inactive | inactive | inactive | inactive | inactive | inactive | inactive | inactive |  |  | 
O.O.O.O.O.O.O.O=S(=O)([O-])[O-].[Co+2] |  |  |  | inactive | inactive | inactive | inactive | inactive | inactive | inactive | inactive | inactive | inactive | inactive |  |  | inactive | inactive | 
CC(=O)[O-].CC(=O)[O-].O.O.O.[Pb+2] |  | inactive |  | inactive | inactive | inactive | inactive | inactive | inactive | inactive | inactive | inactive | inactive | inactive |  |  |  | inactive | 
CSC(=O)c1c(C(F)F)nc(C(F)(F)F)c(C(=O)SC)c1CC(C)C |  | inactive |  | inactive | inactive | inactive | inactive | inactive | inactive | inactive | inactive | inactive | inactive | inactive | inactive |  |  | inactive | 
C1=CCC=C1 |  | inactive |  | inactive | inactive |  | inactive |  | inactive | inactive | inactive |  | inactive |  |  | inactive |  | inactive | 
CC(=O)[O-].CC(=O)[O-].CC(=O)[O-].[Cr+3] |  | inactive |  |  | inactive | inactive | inactive | inactive |  | inactive | inactive | inactive | inactive | inactive |  | inactive |  | inactive | 
CC1CCCC1 |  | inactive |  |  |  |  |  |  |  |  |  |  |  |  | inactive |  | inactive |  | 
CCCCn1cc[n+](C)c1.[Cl][Fe-]([Cl])([Cl])[Cl] |  |  | inactive | inactive | inactive | inactive | inactive | inactive | inactive | inactive | inactive | inactive | inactive | inactive |  | inactive | inactive | inactive | 
Oc1cc(Cl)c(Cl)c(Cl)c1Cl |  |  |  | inactive | inactive | inactive | inactive | inactive | inactive | inactive | inactive | inactive | inactive | inactive |  |  |  | inactive | 
O=[N+]([O-])[O-].[Tl+] |  |  |  | inactive | inactive | inactive | inactive | inactive | inactive | inactive | inactive | inactive | inactive | inactive | inactive | inactive |  | inactive | 
